According to PubChem BioAssay (Tox21):
Several values for one entry are separate records, joined by “and”; a condition that tells them apart may be missing. Equal entries are not always repeated. Inconclusive results are not listed. Entries that show only a call come without a potency. Some compounds were tested as several samples or in several runs, with calls that do not always agree. Activity calls are given as the source filed them. Unless noted, calls follow the shape of the dose curve; as a rule, active = well fitted curve in the direction sought with a large enough effect in the repeat runs; inconclusive = weak or mixed curves; inactive = no such curve, though single readings can be large; an effect the other way counts as inactive or inconclusive.

Experiments:
[1] = qHTS assay to identify small molecule antagonists of the glucocorticoid receptor (GR) signaling pathway - cell viability counter screen (AID 720693); also: nearly all actives have a fitted effect of over 55% in size; also: potency is read from the fitted curve at half-maximal effect
[2] = qHTS assay for identifying genotoxic compounds that show differential cytotoxicity against isogenic chicken DT40 cell lines with known DNA damage response pathways - wild type cell line (AID 743012); also: nearly all actives have a fitted effect of over 60% in size; also: potency is read from the fitted curve at half-maximal effect
Summary of the method: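 Quantitative HTS on parental DT40 cells: 40 h compound treatment at 37 C/5% CO2, with viability then determined by CellTiter-Glo luminescence. Values serve as the DNA repair-proficient reference for differential cytotoxicity.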

[3] = qHTS assay for identifying genotoxic compounds that show differential cytotoxicity against isogenic chicken DT40 cell lines with known DNA damage response pathways - Rev3 mutant cell line (AID 743014); also: nearly all actives have a fitted effect of over 55% in size; also: potency is read from the fitted curve at half-maximal effect
[4] = qHTS assay for identifying genotoxic compounds that show differential cytotoxicity against isogenic chicken DT40 cell lines with known DNA damage response pathways - Rad54/Ku70 mutant cell line (AID 743015); also: nearly all actives have a fitted effect of over 60% in size; also: potency is read from the fitted curve at half-maximal effect
[5] = qHTS assay to identify small molecule antagonists of the androgen receptor (AR) signaling pathway - cell viability counter screen (AID 743033; also: nearly all actives have a fitted effect of over 45% in size; also: potency is read from the fitted curve at half-maximal effect)
[6] = target: Androgen receptor (Homo sapiens) (UniProt P10275); assay: qHTS assay to identify small molecule antagonists of the androgen receptor (AR) signaling pathway (AID 743035; active = well fitted inhibition curve with a large enough effect in the signal ratio in the repeat runs, not every such curve was filed as active; the % refers to the signal ratio; also: potency is read from the fitted curve at half-maximal effect)
Sequence of Androgen receptor (Homo sapiens) (P10275 whole entry, looked up): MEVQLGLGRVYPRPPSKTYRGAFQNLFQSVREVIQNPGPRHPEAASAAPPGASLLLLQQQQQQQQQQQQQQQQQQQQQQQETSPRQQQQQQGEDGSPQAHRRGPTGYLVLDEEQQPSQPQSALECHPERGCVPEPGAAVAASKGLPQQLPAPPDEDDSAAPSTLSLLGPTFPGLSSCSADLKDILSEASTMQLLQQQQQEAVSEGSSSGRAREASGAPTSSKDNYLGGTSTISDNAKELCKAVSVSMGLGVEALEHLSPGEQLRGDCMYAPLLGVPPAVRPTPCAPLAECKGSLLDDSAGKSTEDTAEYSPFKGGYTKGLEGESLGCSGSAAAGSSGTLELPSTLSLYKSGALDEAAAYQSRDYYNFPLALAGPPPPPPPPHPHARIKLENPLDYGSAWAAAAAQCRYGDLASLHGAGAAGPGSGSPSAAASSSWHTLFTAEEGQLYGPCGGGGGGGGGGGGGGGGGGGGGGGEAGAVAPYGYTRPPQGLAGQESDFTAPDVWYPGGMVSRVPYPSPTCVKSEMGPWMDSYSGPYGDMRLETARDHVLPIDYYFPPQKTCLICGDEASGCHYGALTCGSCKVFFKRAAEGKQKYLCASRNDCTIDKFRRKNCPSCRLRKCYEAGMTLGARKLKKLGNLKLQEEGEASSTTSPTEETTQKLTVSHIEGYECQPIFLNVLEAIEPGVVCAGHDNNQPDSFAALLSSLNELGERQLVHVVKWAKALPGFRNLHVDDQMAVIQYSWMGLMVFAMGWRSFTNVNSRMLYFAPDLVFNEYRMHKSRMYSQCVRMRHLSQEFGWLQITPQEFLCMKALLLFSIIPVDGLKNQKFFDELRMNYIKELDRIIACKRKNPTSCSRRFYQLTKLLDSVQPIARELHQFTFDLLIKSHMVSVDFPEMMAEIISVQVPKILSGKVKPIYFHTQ
Summary of the method: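 Cell line: GeneBLAzer AR-UAS-bla GripTite (HEK293). Stimulus: R1881 added after compound. Exposure: 16 h, 37C, 5% CO2. Readout: LiveBLAzer B/G FRET fluorescence after 2 h at room temperature.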

[7] = target: Androgen receptor (Homo sapiens) (UniProt P10275); assay: qHTS assay to identify small molecule agonists of the androgen receptor (AR) signaling pathway using the MDA cell line (AID 743040; also: nearly all actives have a fitted effect of over 20% in size); conditions: MDA-kb2 AR-luc cells, MMTV luciferase, 16 h; activity change: at 70.3 µM (top of the series), stronger effect = higher value
Summary of the method: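 Cells plated, 5 h at 37C/0% CO2; compound or DMSO pinned; 16 h at 37C; ONE-Glo added; luminescence measured after 30 min at room temperature. Reporter line: MDA-kb2 with MMTV-luciferase responsive to AR and GR.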

[8] = qHTS assay to identify small molecule antagonists of the thyroid receptor (TR) signaling pathway - cell viability counter screen (AID 743064); also: nearly all actives have a fitted effect of over 50% in size; also: potency is read from the fitted curve at half-maximal effect
Summary of the method: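 GH3.TRE-Luc cells, 4 h pre-plating; cpd + T3 1 nM final; 37 °C 23.5 h; CellTiter-Fluor 30 min; fluorescence read.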

[9] = qHTS assay to identify small molecule antagonists of the androgen receptor (AR) signaling pathway using the MDA cell line - cell viability counter screen (AID 743041; also: nearly all actives have a fitted effect of over 45% in size)
Summary of the method: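 Cells were plated at 3,000 per well and left 5 h. Compounds in DMSO were then pinned in, followed by R1881. After 16 h at 37C, CellTiter-Fluor fluorescence gave viability.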

[10] = target: Androgen receptor (Homo sapiens) (UniProt P10275); assay: qHTS assay to identify small molecule agonists of the androgen receptor (AR) signaling pathway (AID 743036; active = well fitted activation curve with a large enough effect in the signal ratio in the repeat runs, with a control signal flat, not every such curve was filed as active; the % refers to the signal ratio; also: potency is read from the fitted curve at half-maximal effect)
Summary of the method: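 AR-bla HEK293 cells, 2,000/well; 4 h preincubation 37C/5% CO2; compound (DMSO) 16 h at 37C; LiveBLAzer B/G FRET substrate 2 h RT; fluorescence intensity read-out.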

Row | SMILES | Potency [1] | Potency [2] | Potency [3] | Potency [4] | Potency [5] | Potency [6] | Potency [7] | Potency [8] | Potency [9] | Potency [10]
1 | C[CH2][Hg][S]c1ccccc1C(=O)O | 7.56 µM (active) and 6.16 µM (active) | 376 nM (active) and 172 nM (active) | 596 nM (active) and 137 nM (active) | 266 nM (active) and 109 nM (active) | 10.7 µM (active) and 4.9 µM (active) | 9.52 µM (active) and 3.09 µM (active) | inactive | 298 nM (active) and 273 nM (active) |  | 
2 | ClCc1ccccc1Cl | inactive | inactive | inactive | inactive | inactive | inactive | inactive | inactive | inactive | 
3 | CCC1(C2=NCCN2)Cc2ccccc2O1 (stereo not given) | inactive | 5.31 µM (active) | 5.31 µM (active) | 6.68 µM (active) | inactive | 19 µM (active) | inactive | inactive | inactive | 23.9 µM (active)
4 | COCc1cnc(C2=NC(C)(C(C)C)C(=O)N2)c(C(=O)O)c1 (stereo not given) | inactive | inactive | inactive | inactive | inactive | inactive | inactive | inactive | inactive | inactive
5 | CCC1(CCC(C)C)C(=O)NC(=O)NC1=O | inactive | inactive | inactive | inactive | inactive | inactive | inactive | inactive | inactive | 
6 | OCC1CO1 (stereo not given) | inactive | inactive | inactive | inactive | inactive |  |  | inactive | inactive | 
7 | O=C(N[C@H]1CN2CCC1CC2)c1ccc2c(c1)OCCO2 | inactive | inactive | inactive | inactive | inactive | inactive | inactive | inactive |  | inactive
8 | O=CC=O | inactive | inactive | inactive and 49.9 µM (active) | inactive | inactive | inactive | inactive | inactive | inactive | inactive
9 | Cc1nc(N(C)C)nc(OC(=O)N(C)C)c1C | inactive | inactive | inactive | inactive | inactive |  |  |  | inactive | 
10 | CC(Cl)C(=O)O (stereo not given) | inactive | inactive | inactive | inactive | inactive | inactive | inactive |  | inactive | inactive
11 | CCCSP(=S)(OCC)Oc1ccc(SC)cc1 (stereo not given) | inactive | 43.3 µM (active) | 15.4 µM (active) | 27.3 µM (active) | inactive |  |  | inactive | inactive | 
12 | NP(N)(=O)NC(=O)c1ccc(F)cc1 | inactive | inactive | inactive | inactive | inactive |  | inactive | inactive |  | inactive
13 | CCC(C)(C)O | inactive | inactive | inactive | inactive | inactive |  |  |  | inactive | 
14 | O=C(O)COc1cc(Cl)c(Cl)cc1Cl | inactive | inactive | inactive | inactive | inactive | inactive | inactive | inactive | inactive | 
15 | C=CC(=O)OCC | inactive | inactive | inactive | inactive | inactive |  |  |  |  | 
16 | NC(=O)CF | inactive | inactive | inactive | inactive | inactive |  |  | inactive | inactive | 
17 | Clc1ccc2ccccc2c1 | inactive | inactive | inactive | inactive | inactive | inactive | inactive | inactive | inactive | inactive
18 | CC(Oc1cccc(Cl)c1)C(=O)O (stereo not given) | inactive | inactive | inactive | inactive | inactive |  |  |  | inactive | 
19 | CN(C)N | inactive | inactive | inactive | inactive | inactive | inactive | inactive | inactive | inactive | inactive
20 | C[N+]1(CCF)[C@@H]2CC[C@H]1CC(OC(=O)C(O)(c1ccccc1)c1ccccc1)C2 (stereo not given in full) | inactive | inactive | inactive | inactive | inactive |  |  |  | inactive | 
21 | O=C(Cl)OCCOCCOC(=O)Cl | inactive | inactive | inactive | inactive | inactive |  | inactive | inactive |  | inactive
22 | CC(Oc1cc(Cl)c(Cl)cc1Cl)C(=O)O (stereo not given) | inactive | inactive | inactive | inactive | inactive |  |  |  | inactive | 
23 | FC(F)OC(F)(F)C(F)Cl (stereo not given) | inactive | inactive | inactive | inactive | inactive | inactive | inactive | inactive | inactive | inactive
